In all, about 370,000 compounds went through this assay and about 3,100 (0.84%) were called active. The sample as a whole holds a higher share of actives than the screen did. Values without a mark were called inactive. No stated cut-off is given here; in the data, active means inhibition above about 9.5%; inactive means the rest.
Biological target: 1-phosphatidylinositol 4,5-bisphosphate phosphodiesterase gamma-1 (Homo sapiens) (UniProt P19174)
Test: PLC-gamma1 enzyme inhibitors, primary screen, biochemical, fluorescence, purified enzyme (AID 720700)
Conditions: purified PLC-gamma1, fluorogenic substrate, at 12.2 µM, stronger effect = higher value

Chain of 1-phosphatidylinositol 4,5-bisphosphate phosphodiesterase gamma-1 (Homo sapiens) (P19174 whole entry, looked up): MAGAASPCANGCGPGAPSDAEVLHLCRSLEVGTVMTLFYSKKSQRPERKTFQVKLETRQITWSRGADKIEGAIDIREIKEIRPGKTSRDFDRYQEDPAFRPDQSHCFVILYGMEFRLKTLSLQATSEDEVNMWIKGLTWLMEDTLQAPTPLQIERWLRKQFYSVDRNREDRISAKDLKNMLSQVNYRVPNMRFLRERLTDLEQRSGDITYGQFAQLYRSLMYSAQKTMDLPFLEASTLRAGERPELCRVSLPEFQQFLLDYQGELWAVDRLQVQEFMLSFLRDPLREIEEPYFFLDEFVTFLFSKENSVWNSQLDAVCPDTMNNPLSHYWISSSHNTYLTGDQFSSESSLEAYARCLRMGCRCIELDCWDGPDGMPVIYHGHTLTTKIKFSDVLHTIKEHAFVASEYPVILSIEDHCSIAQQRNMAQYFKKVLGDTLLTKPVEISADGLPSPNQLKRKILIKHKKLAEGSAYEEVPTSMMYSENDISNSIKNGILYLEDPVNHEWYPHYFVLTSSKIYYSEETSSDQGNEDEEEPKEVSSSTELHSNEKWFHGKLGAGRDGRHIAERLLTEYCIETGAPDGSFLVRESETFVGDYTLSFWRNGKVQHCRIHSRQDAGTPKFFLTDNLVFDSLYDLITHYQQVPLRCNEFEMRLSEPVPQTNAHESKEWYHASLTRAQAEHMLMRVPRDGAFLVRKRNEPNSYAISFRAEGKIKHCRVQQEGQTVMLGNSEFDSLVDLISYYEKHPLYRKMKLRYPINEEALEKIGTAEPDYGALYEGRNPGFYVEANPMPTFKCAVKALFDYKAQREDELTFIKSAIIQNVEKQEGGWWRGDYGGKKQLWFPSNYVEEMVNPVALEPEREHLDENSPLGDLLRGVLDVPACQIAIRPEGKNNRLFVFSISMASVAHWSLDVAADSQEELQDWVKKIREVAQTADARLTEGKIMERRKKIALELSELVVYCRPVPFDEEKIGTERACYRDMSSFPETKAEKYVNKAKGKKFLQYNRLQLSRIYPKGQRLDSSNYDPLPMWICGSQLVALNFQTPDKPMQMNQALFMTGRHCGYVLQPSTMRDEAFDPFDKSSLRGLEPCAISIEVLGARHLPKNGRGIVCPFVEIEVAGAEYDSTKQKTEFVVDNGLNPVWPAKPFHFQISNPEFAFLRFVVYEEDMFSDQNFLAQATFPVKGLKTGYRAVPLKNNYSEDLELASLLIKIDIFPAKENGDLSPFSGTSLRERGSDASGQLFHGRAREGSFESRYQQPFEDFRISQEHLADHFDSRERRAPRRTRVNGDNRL

| SMILES | inhibition |
| --- | --- |
| O=C(CC(=O)N/N=C\c1cccc(Cl)c1Cl)NCc1ccccc1 | -0.34% |
| COc1ccc(C(=O)c2c(C)c(CCC#N)n3ccccc23)c(OC)c1 | -3.69% |
| O=C(Nc1ccc(C(F)(F)F)cc1)c1cccc(-n2cnnn2)c1 | -2.72% |
| Cc1cccc(NS(=O)(=O)c2ccc(C)c(C(=O)NCC(c3ccccc3)N(C)C)c2)c1 (stereo unspecified) | 2.63% |
| O=C(NCCCc1ccccc1)[C@H](Cc1ccccc1)NC1(C(=O)NCCc2c[nH]c3ccccc23)CCC1 | -0.08% |
| O=C(C(c1ccccc1)c1ccccc1)N1CCN(CC(O)COc2ccccc2)CC1 (stereo unspecified) | 9.59% (active) |
| CCN1CCN(C(=O)c2ccccc2N(C)S(=O)(=O)c2ccc(C)cc2)CC1 | 2.78% |
| CC(=O)N1CCN(CC(c2ccccc2)c2ccccc2)CC1 | -0.45% |
| CN1C[C@]2(C=C3CCCCC3n3c(=O)n(-c4ccccc4)c(=O)n32)N=C1NC(=O)c1ccccc1 (stereo partly specified) | -0.41% |
| Cc1cc(C)c(NC(=O)CN2CCOCCOCCOCCOCC2)c(C)c1 | 14% (active) |
| COC[C@@H]1CCCN1c1ccc2c(c1)O[C@H](C)CCN(C1CC1)S2(=O)=O | -1.38% |
| Cc1cc(NC(=O)CN2C(=O)NC(CC(C)C)C2=O)no1 (stereo unspecified) | 10.2% (active) |
| O=C1CCC(C(=O)OCC(=O)Nc2ccc(OC(F)F)cc2)=NN1 | 3.57% |
| COc1ccccc1C(=O)N1CCNC(=O)C1CC(=O)Nc1ccc(Cl)cc1 (stereo unspecified) | 7.83% |
| CCn1c(SCC(=O)N/N=C/c2ccccc2OCC(=O)O)nnc1-c1ccc(C(C)(C)C)cc1 | -0.82% |
| CCc1ccccc1NC(=O)CSc1nnc(-c2cccs2)o1 | -2.39% |
| CCCCC1S/C(=N/N=C/c2cccs2)NC1=O (stereo unspecified) | -0.02% |
| Cc1ccc(N2CC(C(=O)NCCS(=O)(=O)N3CCN(c4ccccc4)CC3)CC2=O)cc1 (stereo unspecified) | 10.4% (active) |
| Oc1ccc(/C=C/c2c(F)cccc2F)c2cccnc12 | -12.7% |
| CCOC(=O)CNC(=O)/C=C/c1c(Cl)cccc1Cl | 0.18% |
| COc1ccc2c(C(C)c3ccc(N)cc3)cn(C)c2c1 (stereo unspecified) | 3.03% |
| O=C(Nc1ccc(Br)cc1)C1CCC(=O)N1Cc1ccccc1Cl (stereo unspecified) | 9.91% (active) |

| SMILES | inhibition |
| --- | --- |
| CCOc1ccc(-c2c(C)n([O-])c3c([n+]2=O)CCCC3)cc1 | -0.45% |
| O=C(CSc1ccccc1)Nc1cccc(S(=O)(=O)N2CCCCC2)c1 | 5.78% |
| COC(=O)[C@]12C[C@H](CC(=O)NCc3ccccc3)C(=O)N(Cc3ccccc3)C1=C[C@H](COCc1ccccc1)O[C@@H]2C | 8.06% |
| Cc1ccc(NS(=O)(=O)c2ccc3c(c2)n(C)c(=O)c(=O)n3C)c(C)c1 | -0.33% |
| CCC1S/C(=N/N=C/c2ccco2)NC1=O (stereo unspecified) | 10.6% (active) |
| COc1ccc(-c2ccc(CNCCCN3CCOCC3)o2)cc1Cl | 1.38% |
| CCCCCCN1CCS(=O)(=O)N(Cc2ccc(C(F)(F)F)cc2)C(C(=O)OC)C1 (stereo unspecified) | -2.36% |
| COc1ccc(CCNC(=O)CSc2nc3c([nH]2)c(=O)n(C)c(=O)n3C)cc1 | -0.19% |
| CCOC(=O)c1csc(NC(=O)C2CCCN(S(=O)(=O)c3ccc(Cl)s3)C2)n1 (stereo unspecified) | 6.52% |
| Cc1ccc(NC(=O)Nc2cc(C)nn2-c2ccccc2)cc1 | -1.85% |
| CC(c1ccc(N)cc1)c1cn(C)c2ccccc12 (stereo unspecified) | 0.79% |
| CCCCC(=O)N[C@@H]1CC[C@@]23CCCN2C(=O)CCC[C@H]3[C@H]1C | 0.85% |
| C=CCN1C(=O)[C@@H](CC(=O)N2CCN(C(=O)c3ccco3)CC2)[C@]2(C(=O)OC)CCCCC=C12 | -0.31% |
| COc1ccc(C(=O)CSc2nnc(-c3cnccn3)n2-c2ccc(C)cc2)cc1 | -2.8% |
| CCCC1CCC2(CCCN2CCOC(=O)NCc2ccccc2)CC1 (stereo unspecified) | 2.03% |
| O=C1NC[C@@H](c2ccccc2)OC(=O)[C@H](Cc2ccc(F)cc2)CC/C=C/C[C@H]1CC(=O)N(CCO)Cc1ccccc1 | -0.18% |
| O=C(Nc1ccccc1)N1CCN(Cc2nc3ccccc3c(=O)[nH]2)CC1 | -0.51% |
| COc1ccc(NC(=O)N2CCCC2C(=O)NCc2ccccc2Cl)cc1 (stereo unspecified) | -0.63% |
| CC(CCN1CCC(C(O)(c2ccccc2)c2ccccc2)CC1)Oc1ccc(C(F)(F)F)cc1 (stereo unspecified) | 6.64% |
| CC(C)CSc1nnc(-c2cccnc2)n1Cc1ccccc1 | 0.54% |
| O=C(COc1ccc([N+](=O)[O-])cc1Cl)Nn1cnnc1 | 2.5% |
| C/C(CC(C)C)=N\Oc1nc(C)cc(C)n1 | 9.91% (active) |

| SMILES | inhibition |
| --- | --- |
| Cc1ccccc1CS(=O)(=O)Cc1ccc(C(=O)Nc2ccc(Cl)cc2)o1 | -2.55% |
| C=CC[C@@H](CC(=O)N[C@@H](CO)Cc1ccccc1)C(=O)N[C@H](COC(=O)[C@H](CC=C)CC(=O)OC(C)(C)C)Cc1ccccc1 | 0.69% |
| COC(=O)[C@]12C[C@H](CC(=O)NCCc3ccccc3OC)C(=O)N(Cc3ccco3)C1=C[C@H](C(C)C)O[C@@H]2C1CC1 | -0.19% |
| Cc1ccc(NC(=O)Cc2cccc(F)c2)c(S(=O)(=O)N2CCOCC2)c1 | -42.8% |
| COC(=O)c1cccc(Cn2ccc3ccc(-c4ccc5ccn(C(=O)c6ccccc6C)c5c4)cc32)c1 | -16.3% |
| O=c1c([N+](=O)[O-])cccn1Cc1ccc(F)cc1Cl | 3.37% |
| Nn1c(SCC(=O)N2c3ccccc3Sc3ccccc32)nnc1-c1n[nH]c2c1CCC2 | 1.2% |
| COC(=O)[C@H](C(C)C)N(CCCc1cn(Cc2ccccc2)nn1)S(=O)(=O)c1ccc(F)cc1Br | 0.35% |
| Cc1cccc(NC(=S)N(CCN(C)C)C(C)c2ccco2)c1 (stereo unspecified) | -0.2% |
| CCOC(=O)[C@@]12CN(C(=O)OC(C)(C)C)CC=C1N(Cc1ccc(OC)cc1)C(=O)[C@H]2CC(=O)NCc1ccc(OC)c(OC)c1 | 2.04% |
| COc1ccc(/C=C2\N=C3CCCN3C2=O)cc1 | 10.5% (active) |
| Clc1ccc(C2[C@H]3CN(CC4CCCCC4)[C@H](c4ccccc4)C34CC2(c2cccnc2)C4)cn1 (stereo partly specified) | 12.1% (active) |
| C=C(C)C#CC(Cc1ccccc1)NCC1CC1 (stereo unspecified) | 0.45% |
| CCOC(=O)N1CCN(C(=O)C[C@@H]2C(=O)N(CCc3ccc(Cl)cc3)C3=CCCC[C@]32C(=O)OCC)CC1 | 2.91% |
| COc1ccc(OC)c(C(=O)c2coc3ccc(O)c(CN4CCOCC4)c23)c1 | -8.55% |
| CC(C)C(NC(=O)C1CCC(C(C)(C)C)CC1)C(=O)NCCCN1CCCCC1 (stereo unspecified) | 10.2% (active) |
| N#C[C@]1(S(=O)(=O)c2ccccc2)C[C@@H]2ON=C(c3cccc(Br)c3)[C@@H]2C1 | 9.78% (active) |
| N#CCC[C@H]1CC[C@]2(CCCN(Cc3ccc(Cl)cc3)C2)O1 | -3.24% |
| Cc1ccc(CCN2CC(C(=O)NCCc3ccccc3)CC2=O)cc1 (stereo unspecified) | 7.32% |
| CCC(NC(=O)C1C2C=CC3(CN(Cc4ccccc4)C(=O)C13)O2)c1ccccc1 (stereo unspecified) | -2% |
| CC(C)CNc1cccc2c1S(=O)(=O)N(Cc1cn(Cc3ccccc3C(F)(F)F)nn1)Cc1ccccc1O2 | -4.63% |
| O=C(NCc1ccc(Cl)cc1)C1CCCN(c2nc3ccccc3o2)C1 (stereo unspecified) | 1.63% |

| SMILES | inhibition |
| --- | --- |
| COc1ccc(C#CCNCc2ccc(OC)cc2OC)cc1 | 2.01% |
| Cc1cccc(NC(=O)N2CCCCCC2)c1C | 0.02% |
| Cc1cc(=O)[nH]c(SCC(=O)Nc2ccc(Cl)cc2C)n1 | 3.72% |
| Cc1sc2nc(SCC(=O)c3ccc(O)c(O)c3)n(Cc3ccco3)c(=O)c2c1C | 4.7% |
| COCc1cc(C(C)=O)ccc1OC | 12.2% (active) |
| Nc1[nH]c(/C=C2/CCCCC2n2[nH]c(=O)n(-c3ccccc3)c2=O)c(Cc2ccccc2)[n+]1Cc1ccccc1 (stereo unspecified) | -3.57% |
| Cc1cccc(N2C(=O)N3[C@H](c4ccc(F)cc4)[C@@H]4C(=O)N(C5CCCCC5)C(=O)[C@@H]4[C@]3(Cc3ccccc3)C2=O)c1 | 2.62% |
| C=CS(=O)(=O)N(Cc1nnn(Cc2ccccc2)c1Br)[C@H](C(=O)OC)C(C)C | 2.5% |
| CCN(CC)Cc1cc(C(C)=O)ccc1O | 3.56% |
| C=CC1=C(C(=O)O)N2C(=O)[C@@H](NC(=O)/C(=N/OCC(=O)O)c3csc(N)n3)[C@H]2SC1 | 22.2% (active) |
| CCOC(=O)N1CCC(NC(=O)Cc2cn(C)c3ccccc23)CC1 | 2.53% |
| COc1ccc(C2C(C(C)=O)=C(O)C(=O)N2c2nccs2)cc1 (stereo unspecified) | -25.2% |
| C=CC1=C(C(=O)O)N2C(=O)[C@@H](NC(=O)/C(=N\OCC(=O)O)c3csc(N)n3)[C@H]2SC1 | 23.4% (active) |
| COC(=O)C[C@H]1CC[C@H]2[C@H](COc3ccc(NC(=O)C4CC4)cc3C(=O)N2C)O1 | -1% |
| CCOC(=O)C1CCN(C(=O)c2ccccc2N(C)S(=O)(=O)c2ccccc2)CC1 | 12.6% (active) |
| NC1=CC(=O)C(=O)c2cccnc21 | 11.2% (active) |
| CC(C)n1c(CN2CCN(Cc3ccccc3)CC2)nc2ccccc21 | 9.89% (active) |
| COC(=O)C1CN(Cc2ccc(F)cc2)CCS(=O)(=O)N1Cc1ccc(Cl)cc1 (stereo unspecified) | -0.52% |
| OC(CNCC1CCCO1)Cn1c2ccc(Br)cc2c2cc(Br)ccc21 (stereo unspecified) | 9.98% (active) |
| CN(C)Cc1cn(-c2ccc(-c3noc4c3C(=O)N(CC(=O)N3CCOCC3)CC4)cc2)nn1 | -16.7% |

Source: PubChem BioAssay AID720700 (The Scripps Research Institute Molecular Screening Center, 2013)
